# Compound activity (PubChem BioAssay)
# KB-V1 cytotox: qHTS assay for MDR1-selective chemotherapeutics: Primary screen using the drug-selected MDR subline cells KB-V1. KB-V1 MDR cells viability, CellTiter-Glo, 72 h. Potency, µM (highest dose often 46.1 µM), actives largely listed as cytotoxic. hit rate 3.4% among 400,000; also: potency is read from the fitted curve at half-maximal effect; nearly all actives have a fitted effect of over 60% in size
#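 KB-V1 cells (P-gp-expressing MDR subline of KB-3-1) in phenol-red-free DMEM with 10% FBS were exposed to library compounds over a concentration series for 72 h at 37 degrees C. Viability read by CellTiter-Glo luminescence; concentration-effect curves fitted after normalization.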
# HT1080NT lethal: qHTS for induction of synthetic lethality in tumor cells producing 2HG: qHTS for the HT-1080-NT fibrosarcoma cell line; HT-1080-NT fibrosarcoma viability, CellTiter-Glo ATP luminescence, 48 h; AID 686970, 2013; hit rate 1.6% among 360,000; Potency, µM (titrated, usually from 46.1 µM), for inactives: at the highest dose activity, negative = less viability, usual class: cytotoxic;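 also: NT is the 2HG producing partner of a matched IDH1 knockdown line; potency is read from the fitted curve at half-maximal effect; 0% = DMSO-treated cells and -100% = media-only wells without cells; nearly all actives have a fitted effect of over 55% in size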
#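 Luminescent CellTiter-Glo readout after 48 hours of compound exposure at 37 degrees C defined viability of HT-1080-NT cells. Activity was normalized to DMSO wells and cell-free media wells; concentration-response curves were fitted and assigned curve classes.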
# HT1080 IDH1KD tx: qHTS for induction of synthetic lethality in tumor cells producing 2HG: qHTS for the HT-1080-IDH1KD cell line; HT-1080 IDH1 knockdown viability, ATP luminescence, 48 h; Potency, µM (doses to about 46.1 µM), without a hit: at the top dose activity, negative = toxicity, usual class: cytotoxic; hit rate 2% among 360,000;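 also: potency is read from the fitted curve at half-maximal effect; 0% = DMSO wells and -100% = cell-free medium wells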
#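 % activity derives from luminescence (CellTiter-Glo), normalised to DMSO and no-cell wells. HT-1080-IDH1KD cells, 750/well, had 48 h compound exposure at 37 °C.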
# IL1B secr inh: qHTS for Inhibitors of Inflammasome Signaling: IL-1-beta AlphaLISA Primary Screen | hit rate 4.7% among 360,000 | activity change, % at 57.5 µM | THP-1 LPS/ATP IL-1B secretion, AlphaLISA, 16 h; hits give low values; in the data active = activity change below about -50%; inconclusive = mostly about -30% to -49%
#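 Secreted IL-1B measured by AlphaLISA bead assay after 16 h compound exposure of THP-1 cells; compounds (final up to 57.5 uM) added 1 h before LPS (250 ng/mL) and ATP (1.25 mM) stimulation; lower signal means less secretion.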
# KB-3-1 tox: qHTS assay for MDR1-selective chemotherapeutics: Primary screen using the parental adenocarcinoma cell KB-3-1; KB-3-1 viability, CellTiter-Glo ATP luminescence, 72 h; Potency, µM (doses to about 46.1 µM), actives largely listed as cytotoxic; hit rate 1.4% among 400,000; also: potency is read from the fitted curve at half-maximal effect; nearly all actives have a fitted effect of over 60% in size
#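 Cytotoxicity in the drug-sensitive parental line KB-3-1 was scored as loss of CellTiter-Glo luminescence following 72 h incubation with compound. Values come from curve fitting of normalized concentration-response data.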
# * = called active by the depositor; i = inactive; ? = inconclusive; . = no result given. Only some compounds are listed: those with a hit (about 8.8% of all), similar ones and a draw of the others. Unless noted, calls follow the shape of the dose curve; as a rule, active = well fitted curve in the direction sought with a large enough effect; inconclusive = small, poorly fitted or top-dose-only effect, or another doubt; inactive = no such curve, though single readings can be large; an effect the other way counts as inactive or inconclusive. Unless noted, % is scaled to controls: 0 for no effect and ±100 for the full control effect.
SMILES,KB-V1 cytotox,HT1080NT lethal,HT1080 IDH1KD tx,IL1B secr inh,KB-3-1 tox
COCCn1c(SCC(=O)Nc2sccc2C(N)=O)nc2cc(Cl)ccc2c1=O,i,?,?,-54.1*,i
Cc1ccc(C)c(NC(=O)Cn2cc(S(=O)(=O)N3CCCC3)c(S(=O)(=O)N3CCCC3)c2)c1,i,.,.,.,?
O=[N+]([O-])c1ccc(-c2cc3ccccc3[nH]2)cc1,i,.,.,.,i
CN(C)C(CNc1ncnc2sc3c(c12)CCCCC3)c1ccco1 (stereo not given),?,-20.1%,-23.5%,-51.4*,i
CCOC(=O)c1cc(-c2ccccc2)sc1NC(=O)CN1C(=O)c2ccccc2C1=O,i,-0.2%,-5.1%,-28.4,i
CCS(=O)(=O)N1Cc2ccccc2CC1C(=O)NC(C)C12CC3CC(CC(C3)C1)C2 (stereo not given),i,-4.5%,?,-5.9,i
CCN(CC)CCCNC(=O)C1CCN(C(=O)c2oc3cc4sc(N(C)C)nc4cc3c2C)CC1,?,2.4%,-2.2%,-6.1,i
O=C(C[n+]1ccccc1Br)c1ccc(I)cc1,i,.,.,.,?
O=C(Nc1ccccc1)c1cccc(-c2nnc(-c3ccccc3)o2)c1,i,8.9%,7.9%,-2.6,i
Cn1c(=O)c2[nH]c(CN(Cc3ccccc3)Cc3ccccc3)nc2n(C)c1=O,8.2µM*,0.7%,0.5%,24.0,i
O=C(NCc1cccc(Cl)c1)C1Cc2c(-c3ccc(Cl)cc3)ccnc2O1 (stereo not given),?,-0.4%,-9.7%,0.8,i
Cc1ccc(S(=O)(=O)N(CC(=O)Nc2cccnc2)c2cc(Cl)ccc2C)cc1,i,.,.,.,i
CC1CCN(Cc2c(C(=O)N/N=C/c3cc(Cl)ccc3O)nnn2-c2nonc2N)CC1,?,?,4.11µM*,103.0,2.06µM*
Cc1nn(C)cc1CN1CCCC(C(=O)c2ccc(-c3ccccc3)cc2)C1 (stereo not given),i,?,?,-90.6*,i
C[C@H](CO)N1C[C@H](C)[C@@H](CN(C)S(=O)(=O)c2ccccc2)Oc2c(NS(=O)(=O)c3ccccc3)cccc2C1=O,i,-20.6%,-3.4%,-18.6,i
Cc1ccc(-n2c(SCc3ccccc3C)nc3[nH]ncc3c2=O)cc1C,i,.,.,.,i
CC1(C(=O)NCc2ccccc2)Cc2c(-c3cccc(C(N)=O)c3)ccnc2O1 (stereo not given),i,?,?,37.8,6.51µM*
Fc1ccc(-[n+]2nc(Nc3ccccc3)sc2-c2c(Cl)cccc2Cl)cc1,i,?,-23.2%,-93.6*,?
O=C(Nc1cccc2ccccc12)OC1C=CS(=O)(=O)C1 (stereo not given),?,18.4µM*,?,.,?
CN1/C(=C/C(=O)c2nc(S(C)(=O)=O)ncc2Cl)C(C)(C)c2ccccc21,?,?,4.61µM*,-100.1*,?
Cc1cn(C(=O)c2ccccc2)c(=S)n1-c1ccc(Br)cc1,14.6µM*,-2.0%,6.2%,-5.1,i
O=C(CCN1C(=O)C2C3CCC(C3)C2C1=O)OCC(=O)c1ccc(Cl)cc1 (stereo not given),?,-1.1%,-1.2%,14.9,i
CCC(=O)Nc1nc(C)c(-c2csc(Nc3ccc(C(=O)O)cc3)n2)s1,i,3.5%,9.4%,-0.1,i
COc1cc(C(=O)NCC(=O)N/N=C/c2ccc(-c3ccc([N+](=O)[O-])cc3)o2)cc(OC)c1OC,i,-22.0%,-26.9%,?,i
COCC(C)N=C1NN=C(c2c[nH]c3ccccc23)CS1 (stereo not given),i,1.3%,-7.1%,-79.7*,i
SMILES,KB-V1 cytotox,HT1080NT lethal,HT1080 IDH1KD tx,IL1B secr inh,KB-3-1 tox
C=CCN(CC=C)CCCOc1ccc(Br)cc1Cl,i,26.2%,4.7%,-20.8,i
COc1ccc(NC(=O)Cn2nnc(-c3ccc(CN4CCOCC4)cc3)n2)c(OC)c1,20.6µM*,-3.8%,-0.2%,-15.2,i
COc1cccc(OC)c1/C=C/C(=O)NC1CCCCC1,i,4.0%,0.0%,-17.4,i
COC(=O)CSc1nc2ccc(NC(=O)c3ccccc3C(=O)N3CCOCC3)cc2s1,?,15.7%,15.7%,-64.8*,i
CCCC1C(=O)Nc2ccccc2N1C(=O)c1cccc(C)c1 (stereo not given),?,-2.8%,-5.0%,-18.5,?
CCNc1nc(N)c(C(=O)C23CC4CC(CC(C4)C2)C3)s1,i,-6.4%,-1.5%,10.5,i
C[C@@H]1CCCCCCCCC(=O)OCCN[C@H](C)CCCCCCCCC(=O)OCCN[C@H](C)CCCCCCCCC(=O)OCCN1,i,-26.2%,-23.9%,-58.6*,i
CCN(CC(=O)NC1CCS(=O)(=O)C1)c1ccc(S(=O)(=O)N(CC)CC)cc1[N+](=O)[O-] (stereo not given),i,-3.1%,-5.1%,-17.6,i
O=C(Nc1ccc(CN2CCCCC2)cc1)Nc1ccc(Br)cc1Cl,?,-10.0%,-12.7%,-85.3*,13µM*
CC(C)[C@H](CO)NC(=O)[C@H]1O[C@@H](n2ccc(=O)[nH]c2=O)[C@H](O)[C@@H]1O,i,11.2%,17.6%,24.2,i
COc1ccc(Nc2nc(-c3sc(C)nc3C)cs2)cc1,1.64µM*,5.17µM*,3.66µM*,40.8,5.8µM*
CCCCN(CC)CCNC(=O)c1cc2c(=O)n(CC)c3ccccc3c2s1,i,-8.0%,3.5%,?,i
Cn1nnnc1SC1CC(=O)N(c2ccccc2)C1=O (stereo not given),i,2.1%,-10.7%,0.0,i
CC(O)/C=C/c1ccc2ccccc2n1 (stereo not given),?,?,11.2µM*,-96.2*,?
COCCOC(=O)c1c(C)oc2ccc(NS(=O)(=O)c3ccc(F)cc3)cc12,5.17µM*,16.4%,-1.1%,0.0,i
CN(C)CCNc1nc2sc3c(c2c(=O)n1Cc1ccccc1)CCCCC3,i,-3.8%,-16.8%,-95.7*,i
CCCCc1c(-c2ccc(OC)c(OC)c2)ncn1CCc1ccccc1OC,9.2µM*,14.6µM*,11.6µM*,-50.9*,?
COc1ccccc1/C=C/C(=O)NC(=S)NCC1CCCO1 (stereo not given),?,2.9%,0.1%,-62.0*,i
O=C(/C=C/c1ccc(O)cc1)c1ccccc1,i,-4.2%,-5.0%,?,i
